ALDH1A1 block = inhibitors of human aldehyde dehydrogenase 1A1 | Purified ALDH1A1, NADH fluorescence, propionaldehyde substrate | Potency, µM (highest dose often 75.3 µM), for inactives: at the top dose activity, negative = inhibition, actives largely listed as inhibitors | AID 1030 | hit rate 7.3% among 220,000 | P00352; active = well fitted inhibition curve with a large enough effect, not every such curve was filed as active; inconclusive = small, poorly fitted or top-dose-only effect, or another doubt; inactive = no such curve, though single readings can be large or run the other way;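 also: potency is read from the fitted curve at half-maximal effect; plate controls were no enzyme wells and a reference inhibitor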
Target sequence (P00352 whole entry, looked up): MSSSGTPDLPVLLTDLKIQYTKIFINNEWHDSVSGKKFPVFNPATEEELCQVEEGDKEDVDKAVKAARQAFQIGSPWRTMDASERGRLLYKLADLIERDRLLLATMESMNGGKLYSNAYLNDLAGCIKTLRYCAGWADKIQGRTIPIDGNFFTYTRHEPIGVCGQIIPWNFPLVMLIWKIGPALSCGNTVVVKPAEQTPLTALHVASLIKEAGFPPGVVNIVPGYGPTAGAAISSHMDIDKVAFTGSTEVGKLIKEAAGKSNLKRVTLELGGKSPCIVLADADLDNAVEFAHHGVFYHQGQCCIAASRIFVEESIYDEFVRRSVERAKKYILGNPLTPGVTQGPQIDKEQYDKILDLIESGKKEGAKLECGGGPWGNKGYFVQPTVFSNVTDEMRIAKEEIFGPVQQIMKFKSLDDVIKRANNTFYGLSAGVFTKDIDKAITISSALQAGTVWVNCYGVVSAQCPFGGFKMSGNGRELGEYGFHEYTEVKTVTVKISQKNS
Coupling enz = counter-screen for Giardia aldolase inhibitors: coupling enzyme system; coupling enzyme system counterscreen, AmpLite Red fluorescence; activity change, negative = inhibition, % at 58.2 µM, hits read low; hit rate 0.67% among 290,000; in the data active = activity change below about -30%
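Counterscreen of the coupled detection system alone, without aldolase: glyceraldehyde-3-phosphate coupling enzymes plus AmpLite Red readout. Compounds at 57.5 uM final, 10 min RT preincubation, 20 min RT reaction, fluorescence 525/598 nm.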
JMJD2E inh = inhibitors of human JMJD2E histone demethylase; JMJD2E catalytic domain, FDH-coupled NADH fluorescence (FDH is formaldehyde dehydrogenase); Potency, µM (top dose mostly 57.1 µM), for inactives: at the highest dose activity change, negative = inhibition, actives largely listed as inhibitors; hit rate 1.6% among 230,000; AID 2147; active = well fitted inhibition curve with a large enough effect, not every such curve was filed as active; inconclusive = small, poorly fitted or top-dose-only effect, or another doubt; inactive = no such curve, though single readings can be large or run the other way;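 also: potency is read from the fitted curve at half-maximal effect; 0% = wells with enzyme and -100% = buffer wells without enzyme; nearly all actives have a fitted effect of over 50% in size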
NPSR antagonist = blocks cAMP signaling of the human neuropeptide S receptor; Potency, µM (doses to about 38.3 µM), for inactives: at the highest dose activity change, negative = inhibition, usual class: inhibitors; CHO-NPSR cells, cAMP TR-FRET, antagonist mode; hit rate 1% among 220,000; Q6W5P4; also: potency is read from the fitted curve at half-maximal effect; nearly all actives have a fitted effect of over 50% in size
RGS12 GoLoco inh = blocks human Gai1 binding to RGS12 GoLoco peptide, red readout; P63096; Gai1:RGS12 GoLoco peptide FP, rhodamine, 10 min; Potency, µM (top dose mostly 61.6 µM), for the others: top-dose activity, negative = inhibition, hits mostly inhibitors; hit rate 0.44% among 230,000; AID 880; active = well fitted inhibition curve with a large enough effect, not every such curve was filed as active; inactive = no such curve, though single readings can be large or run the other way; also: potency is read from the fitted curve at half-maximal effect; nearly all actives have a fitted effect of over 30% in size
Sfp PPTase inh = inhibitors of Bacillus subtilis Sfp phosphopantetheinyl transferase; Biochemical Sfp PPTase activity, qHTS; Potency, µM, without a hit: largest response in the series, negative = inhibition, most hits filed as inhibitors; Q9F4F7; hit rate 3.5% among 310,000; AID 1490;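 also: the enzyme is Sfp with the accession as filed and its product quenches rhodamine fluorescence; potency is read from the fitted curve at half-maximal effect; 0% = enzyme reaction without inhibitor and -100% = no enzyme wells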
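Fluorescence-quenching assay: 15 nM Sfp-PPTase preincubated 15 min at room temperature with compound, then 5 uM rhodamine-CoA and 12.5 uM BHQ-2-labelled YbbR peptide added. Fluorescence (ex 525/em 598 nm) read at start and after 30 min; difference gives rate.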
An asterisk follows results filed as active; ? = inconclusive; / = not tested or not shown; [ ] = another dose, or the depositor's remark. The list is not random: actives were taken first. Their share in the collection is about 8.5%. Unless noted, calls follow the shape of the dose curve; as a rule, active = well fitted curve in the direction sought with a large enough effect; inconclusive = small, poorly fitted or top-dose-only effect, or another doubt; inactive = no such curve, though single readings can be large; an effect the other way counts as inactive or inconclusive. Unless noted, % is scaled to controls: 0 for no effect and ±100 for the full control effect.

SMILES	ALDH1A1 block	Coupling enz	JMJD2E inh	NPSR antagonist	RGS12 GoLoco inh	Sfp PPTase inh
Cn1c(=O)c2c(nc(N/N=C/c3c(O)n(-c4ccccc4)c(=S)[nH]c3=O)n2C)n(C)c1=O	8.9µM*	-4	25µM*	3%	6%	79µM*
CN1CCN(c2ncc3ncc(=O)n(C)c3n2)CC1	?	2	/	/	-3%	-9%
C[C@H](Br)CN(C[C@H](C)Br)c1ccc2c(c1)Cc1ccccc1-2	-8%[13.5 µM]	/	/	/	3%[14.2 µM]	/
CN1C(=O)C(=Cc2ccc(N(C)C)c([N+](=O)[O-])c2)C(=O)N(C)C1=O	?	-3	6%	-1%	54%	56µM*
Nc1ccccc1-c1ccccc1	?	/	/	/	-4%	/
CN1CCN(S(=O)(=O)c2cnc(Cl)c(Br)c2)CC1	2.5µM*	3	2%	-1%	7%	-10%
O=c1[nH]c(=O)n(Cc2ccco2)c(O)c1C=NCCN1CCOCC1	-14%	1	8%	4%[7.67 µM]	11%	-17%
Clc1cccc(C(Cl)(Cl)Cl)n1	1%	/	/	/	-4%	/
[S]=[Sb][S][Sb]=[S]	/	/	/	/	/	28%
COP(=S)(OC)Oc1ccc(Sc2ccc(OP(=S)(OC)OC)cc2)cc1	/	/	/	/	/	40µM*
COC(=O)C1(O)CC2OC1(C)n1c3ccccc3c3c4c(c5c6ccccc6n2c5c31)C(=O)NC4 (stereo unspecified)	-2%[13.5 µM]	-1	/	/	5%[14.2 µM]	-8%
COC(=O)c1ccccc1N	?	/	/	/	32µM*	/
O=C1NC(=O)C(=Cc2ccccc2Oc2ccc(F)cc2)C(=O)N1	?	0	-13%	-2%	19%	45µM*
COc1ccc2c3c1O[C@H]1C[C@H](O)C=C[C@@]31CCN(C)C2	5%	2	0%	/	1%	7%
CCCCCCCC/C=C\CCCCCCCC(=O)OC[C@@H](COP(O)(O)=S)OC	/	7	/	/	/	?
Cc1cc(/C=C2/C(=O)NC(=O)N(Cc3ccco3)C2=O)c(C)n1-c1ccccc1O	/	4	32µM*	-35%	27%	6%
CCCCC/C=C\C/C=C\CCCCCCCC(=O)NCCO	8%	-1	-9%	/	0%	29%
C/C(=N\N1CCCCCC1)c1c(O)n(C)c(=O)n(C)c1=O	/	-1	1%	0%	7%	24%
Cc1cccc(-n2c(O)c(/C=C3/C(c4ccccc4)=Nc4ccccc43)c(=O)[nH]c2=O)c1	/	6	?	-10%	89%	-16%
O=C1NC(=O)N(c2ccccc2)C(=O)/C1=C\C=C\c1ccccc1	10µM*	-2	4µM*	?	-2%	16µM*
CCOC(=O)CC(SP(=O)(OC)OC)C(=O)OCC (stereo unspecified)	11µM*	/	/	/	-25%	/
CCN(CC)C(=O)N[C@H]1C=C2c3cccc4[nH]cc(c34)C[C@@H]2N(C)C1	?	-10	?	/	-22%[21.6 µM]	4%
CC[C@H](C)[C@H](NC(=O)CN)C(=O)N[C@@H](CC(C)C)C(=O)NCC(=O)N[C@@H](Cc1ccccc1)C(=O)N[C@H](C(=O)N[C@@H](Cc1ccccc1)C(=O)N[C@H](C(=O)N[C@@H](CC(C)C)C(=O)O)[C@@H](C)O)C(C)C	/	2	/	/	/	7%
CCN(CC)C(=O)c1ccc(NC(=O)CCCSc2ccccc2)cc1	-6%	0	8%	-14%	-2%	19%
O=C1NC(=S)NC(=O)C1=Cc1ccc(Br)s1	/	0	/	/	/	16µM*
Cn1c(O)c(/C=C/C=Nc2ccccc2)c(=O)n(C)c1=S	13µM*	3	4%	-6%[46.1 µM]	/	-11%

Screening data as filed in PubChem.
